These results are taken from PubChem BioAssay AID720708 (National Center for Advancing Translational Sciences (NCATS), 2013).

Among all 360,000 compounds or so, about 660 (0.18%) were called active. Entries that show only a call come without a potency. Inconclusive results (about 2%) are left out. Calls come from the whole dose curve; as a rule, active = well fitted inhibition curve with a large enough effect; inconclusive = small, poorly fitted or top-dose-only effect; inactive = no such curve, though single readings can be large or run the other way. Only a selection was taken, and actives are over-represented in it overall.
Potency is the fitted concentration of half-maximal effect.

In this assay the target is Rap guanine nucleotide exchange factor 4 (Homo sapiens) (UniProt Q8WZA2). In words: qHTS for Antagonist of cAMP-regulated guanine nucleotide exchange factor 2 (EPAC2): primary screen. Note: nearly all actives have a fitted effect of over 45% in size. The note with it: EPAC2 GEF exchange of Rap1B-BODIPY-GDP, fluorescence; series mostly up to 114 µM. (In qHTS, concentration-response curves come from the screen itself.)
Chain of Rap guanine nucleotide exchange factor 4 (Homo sapiens) (Q8WZA2 whole entry, looked up): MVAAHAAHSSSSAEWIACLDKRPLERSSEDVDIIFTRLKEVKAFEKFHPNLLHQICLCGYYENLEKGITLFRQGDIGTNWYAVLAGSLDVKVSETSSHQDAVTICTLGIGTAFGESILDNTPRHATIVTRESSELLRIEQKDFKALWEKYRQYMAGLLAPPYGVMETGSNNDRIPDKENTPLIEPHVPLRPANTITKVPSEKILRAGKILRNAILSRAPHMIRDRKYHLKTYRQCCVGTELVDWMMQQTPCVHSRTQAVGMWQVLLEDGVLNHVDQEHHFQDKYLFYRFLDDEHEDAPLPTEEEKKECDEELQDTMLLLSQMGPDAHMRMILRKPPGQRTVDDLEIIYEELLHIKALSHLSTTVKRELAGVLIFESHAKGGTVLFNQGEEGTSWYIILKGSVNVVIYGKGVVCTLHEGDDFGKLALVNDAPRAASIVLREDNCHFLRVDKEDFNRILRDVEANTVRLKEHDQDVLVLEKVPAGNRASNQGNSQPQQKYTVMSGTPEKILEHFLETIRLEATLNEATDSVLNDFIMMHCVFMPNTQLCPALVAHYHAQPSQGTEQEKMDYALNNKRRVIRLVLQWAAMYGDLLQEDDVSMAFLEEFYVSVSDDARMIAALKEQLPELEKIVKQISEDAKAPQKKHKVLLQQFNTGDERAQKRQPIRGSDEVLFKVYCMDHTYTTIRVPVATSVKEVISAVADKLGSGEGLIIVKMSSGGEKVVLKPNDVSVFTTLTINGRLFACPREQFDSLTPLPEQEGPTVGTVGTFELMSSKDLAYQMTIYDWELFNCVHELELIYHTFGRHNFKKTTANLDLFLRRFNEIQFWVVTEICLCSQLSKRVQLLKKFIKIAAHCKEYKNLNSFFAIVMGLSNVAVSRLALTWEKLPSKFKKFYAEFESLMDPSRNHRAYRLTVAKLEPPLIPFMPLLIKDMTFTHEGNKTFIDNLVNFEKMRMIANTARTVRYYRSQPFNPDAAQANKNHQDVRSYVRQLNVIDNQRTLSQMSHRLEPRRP
Consider `COc1cccc2c(C)c(C(=O)O)[nH]c12`, for which the Potency result is “inactive”. Then `O=S(=O)(/N=C(/Nc1ccccc1)c1ccccc1)c1cccs1`, with “inactive”; and `CC(C)(C)Cc1c(C2CCCCC2)nc2ccc(Br)cn12`, with “inactive”. Regarding `Cc1ccc2cccc([N+](=O)[O-])c2n1`, the Potency entry was “inactive”. Then `COc1cc(N)c(Cl)cc1C(=O)OCC(=O)c1ccc2c(c1)NC(=O)CO2`, with “inactive”; and `CC(=O)Cc1nsc(NC(=O)c2ccc(Cl)cc2Cl)n1`, with “inactive”. For the compound `O=C(NC1CCCCC1)C(c1cc2ccccc2o1)n1c(=O)c(-c2ccco2)nc2ccccc21` (centres undefined), the Potency entry is “inactive”. In the case of `CCOc1ccc(CCNC(=O)C(CC)n2nc(C)n3c(cc4sccc43)c2=O)cc1OCC` (centres undefined), the Potency result was “inactive”. For `O=C1OCCOC2CCCc3oc(-c4ccccc4)c1c32` (centres undefined), the Potency result was “inactive”. Then `CC1(C)OC(=O)C2=C(C[C@@H](C3CC3)O[C@H]2c2ccc(Cl)cc2)O1`, with “inactive”; and `O=C(CCC(=O)n1ncc2ccccc21)NCc1ccccc1Cl`, with “inactive”; and `CC(=O)NNC(=O)c1csc(Cc2c(Cl)sc3ccc(Cl)cc23)n1`, with “inactive”. Then `O=c1nc(N/N=C/c2ccco2)cn[nH]1`, with “inactive”; and `Cc1cc(C)cc(NC(=O)NC2CCN(CC(=O)Nc3cccc(Cl)c3C)CC2)c1`, with “inactive”; and `O=C(NCc1ccco1)c1cccc(-c2ccc3nncn3c2)c1`, with “inactive”. For the compound `N#C/C(C(=O)N1CCOCC1)=C1/SC(Cc2ccc(F)cc2)C(=O)N1c1ccccc1` (centres undefined), the Potency result was “inactive”. Then `O=C1N[C@H](Cc2ccccc2)C(=O)N[C@H]1Cc1cn(S(=O)(=O)c2ccccc2)c2ccccc12`, with “inactive”; and `N#Cc1c(-c2ccccc2)nc(SCc2cccc(C(F)(F)F)c2)[nH]c1=O`, with 39.8 µM (active); and `Cc1cc(C)c2cc(C#N)c(N3CCNCC3)nc2c1`, with “inactive”. Then `COC(=O)[C@@]12C[C@@H](CC(=O)NCCCCc3ccccc3)C(=O)N(CCc3ccc(OC)c(OC)c3)C1=CCC(C)(C)C2`, with “inactive”; and `Cc1ccc(NC(=O)CSc2nc(=O)n(CCN(C)C)c3c2CCCC3)c(C)c1`, with “inactive”; and `CCCNC(=O)C1(C)CCN1C(=O)C1(c2ccccc2)CC1` (centres undefined), with “inactive”.

On to `O=C1OCCN1C(=O)[C@H]1[C@H](c2ccc(Cl)cc2)C(c2cccc(Cl)c2)=NN1c1ccc(Br)cc1`, for which the Potency entry was “inactive”. Then `CN[C@H]1C[C@H]2c3cc(Oc4ccccc4C)ccc3CCN2C(=O)[C@H]1[C@H](C)O`, with “inactive”; and `O=C(c1ccc[nH]c1=S)N1CCN(S(=O)(=O)c2ccc(Br)cc2Cl)CC1`, with “inactive”. Then `CCO/C([O-])=N/c1c[n+](N2CCOCC2)no1`, with “inactive”; and `Cc1ccc(Cc2c(-c3ccc(Cl)cc3)nc3c4ccccc4ccn23)cc1`, with “inactive”; and `COc1ccc(S(=O)(=O)N[C@@H]2C=C[C@@H](CC(=O)N3CCc4ccccc4C3)O[C@@H]2CO)cc1`, with “inactive”. Then `Cc1cccc(C)c1NC(=O)C(c1cccc2ccccc12)n1c(=O)c(-c2ccco2)nc2ccccc21` (centres undefined), with “inactive”. For `COc1ccc(C2CC(c3cccs3)=Nc3ccccc3S2)cc1OC` (centres undefined), the Potency entry was “inactive”. Then `C[C@@H]1CN([C@@H](C)CO)S(=O)(=O)c2ccc(C#Cc3cccc(F)c3)cc2O[C@H]1CN(C)S(=O)(=O)c1cn(C)cn1`, with “inactive”; and `COc1cccc(C2CC(c3cccs3)=NN2C(=O)CSC2=NCCS2)c1OC` (centres undefined), with “inactive”; and `CC(C)Nc1ccc(-n2nc3ccccc3[n+]2[O-])cc1`, with “inactive”. Then `CCC(C(=O)NC1CCCC1)N(C(=O)c1snc(C(N)=O)c1N)c1ccc2c(c1)OCCO2` (centres undefined), with “inactive”.

On to `CC(=O)OCC(C)n1c(=O)c2ccccc2n1C(C)=O` (centres undefined), for which the Potency entry was “inactive”. Regarding `O=[N+]([O-])c1ccccc1Nc1ccc(O)cc1`, the Potency entry was “inactive”. Then `CN(Cc1ccccc1)C(=O)COc1ccccc1`, with “inactive”.

With `COC(=O)C1=C[C@@H](C(=O)OC)[C@@H]2C3=C(C(=O)[C@]2(C)NC(=O)c2ccccc2)[C@H](C)n2c(=O)n(C)c(=O)n2[C@@H]3C1`, the Potency result was “inactive”.

Turning to `O=C(OC1CC2CC1[C@H]1CCCCN1C2=O)N1CCOCC1` (some centres undefined), the Potency result was “inactive”. As to `CC1(C(=O)NCc2ccccc2)CSCC(=O)N1CCCn1ccnc1` (centres undefined), the Potency result was “inactive”. Then `CCOCCCNC(=O)Cc1cc(=O)[nH]c(=O)[nH]1`, with “inactive”; and `CCCCNC(=O)OC(C)CNC(=O)OC` (centres undefined), with “inactive”. Then `O=S(=O)(Nc1cccc(-c2ccc(N3CCOCC3)nn2)c1)c1ccc(Cl)c(Cl)c1`, with “inactive”; and `O=C(NCc1ccccc1)C1CNCC(C(=O)NCc2ccccc2)C1` (centres undefined), with “inactive”; and `Cc1c(Cl)c([N+](=O)[O-])nn1CC(=O)NCCCN1CCOCC1`, with “inactive”. Then `NC(=O)NC(=O)C(OC(=O)CCNS(=O)(=O)c1ccccc1)c1ccccc1` (centres undefined), with “inactive”; and `CCN1CC=C2C(C#N)=C(N)C(C#N)(C#N)[C@H](c3ccoc3)[C@H]2C1`, with “inactive”; and `CCOCCCNC(=O)C(NC(=O)Cc1c[nH]c2ccccc12)c1ccc(OC)cc1` (centres undefined), with “inactive”.

As for `Cc1cccc(C)c1NC1=NC(=S)N(c2ccc(N(C)C)cc2)C1(C)C`, the Potency result was “inactive”. Regarding `O=c1cccc(-c2ccc(Br)cc2)o1`, the Potency entry is “inactive”. `O=C(OCC(=O)N1CCCCCC1)c1cnc(Cl)c(Cl)c1`: the Potency entry is “inactive”.

For `CCc1c(C)nc2c(OC)cccc2c1Cl`, the Potency result is “inactive”. Then `C/C(=N\N(C)C)c1ccc(OCCOc2ccc([N+](=O)[O-])cc2)cc1`, with “inactive”; and `COc1ccc(C2CC(=O)n3c(nc4ccccc43)S2)cc1OC` (centres undefined), with 17.8 µM (active). As for `COC(=O)[C@@]12C[C@@H](CC(=O)N3CCC(c4ccccc4)CC3)C(=O)N(Cc3ccccc3)C1=CCC(C)(C)C2`, the Potency result is “inactive”. Take `O=C1NC2(CCCCC2)N=C1c1ccccc1`: the Potency result was “inactive”. Then `CCOCCCNc1c(CC)c(C)c(C#N)c2nc3ccccc3n12`, with “inactive”. Then `Cc1csc(NC(=O)CSc2nc(=O)n(CCCN(C)C)c3c2CCC3)n1`, with “inactive”. Then `Cc1c(C(=O)NCC2CC2)sc(=O)n1Cc1cccc(F)c1`, with “inactive”; and `CCN(C(=O)COC(=O)c1c(NC(C)=O)sc(C)c1C)C1CCS(=O)(=O)C1` (centres undefined), with “inactive”; and `CCOc1ccc(S(=O)(=O)N2CCC(C(=O)NCc3ccccn3)CC2)cc1Cl`, with “inactive”. On to `O=C(O)c1ccccc1N=N/C(=N/Nc1cc(S(=O)(=O)O)ccc1O)c1ccccc1`, for which the Potency was 50.1 µM (active). Take `CNC(=O)c1csc(Cc2c(Cl)sc3ccc(Cl)cc23)n1`: the Potency is 8.91 µM (active). Then `O=C(c1cc(S(=O)(=O)N2CCOCC2)ccc1Cl)N1CCOCC1`, with “inactive”; and `COc1ccc(C(CCN(Cc2ccc(OC)c(OC)c2)C(=O)CCl)c2ccccc2)cc1` (centres undefined), with “inactive”; and `O=C1COc2ccc(C(=O)COC(=O)CCOc3ccccc3)cc2N1`, with “inactive”. Take `CCCCCC1CCC(c2nnc(SCC(C)=O)o2)CC1` (centres undefined): the Potency entry is “inactive”. Then `NC(Cc1ccccc1)c1csc(Nc2cc(Oc3ccccc3)ncn2)n1` (centres undefined), with “inactive”. As for `Nc1[nH]c(C(=O)c2ccccc2)c(-c2ccc(Br)cc2)c1C(=O)NC1CC1`, the Potency entry was “inactive”. Then `CC(=O)NCCC(=O)Nc1nc(C)c(Cc2ccc3c(c2)OCO3)s1`, with “inactive”. Then `COc1ccc(Oc2cn[nH]c2-c2ccc(OC)cc2O)cc1`, with 56.2 µM (active). Then `Cc1cccc(N2CCN(C(=O)c3cnn4c(C(F)F)cc(-c5ccccc5)nc34)CC2)c1C`, with “inactive”; and `COC(=O)Cn1c(=NC(=O)c2cc(OC)c(OC)c(OC)c2)sc2cc(OC)ccc21`, with “inactive”. Regarding `O=C(CC1C(=O)NCCN1CC(c1ccccc1)c1ccccc1)NCCc1cn[nH]c1` (centres undefined), the Potency entry was “inactive”.

Take `COc1cccc2c(N/N=C/c3ccco3)cc(C)nc12`: the Potency is 12.6 µM (active). Then `COc1ccccc1NC(=O)CCSc1nnc(-c2ccc(O)cc2)o1`, with “inactive”; and `CCCCCn1c(SCCC(C)C)nc2c1c(=O)[nH]c(=O)n2C`, with “inactive”; and `COC(=O)Cc1ccc(N(Cc2ccccc2F)S(=O)(=O)c2ccc(Br)cc2)cc1`, with “inactive”. Then `COC(=O)c1cc2c(N)c(C(=O)c3ccc(Cl)cc3)sc2nc1C(OC)OC`, with 79.4 µM (active); and `CCN(CC)S(=O)(=O)c1cc([N+](=O)[O-])ccc1NNC(=O)Nc1ccccc1`, with “inactive”. Then `OCCC#Cc1ccc(N2C(c3ccsc3)=Cc3ccc(F)cc3C2c2c[nH]c3ccccc23)cc1` (centres undefined), with “inactive”; and `Cc1ccc2nc(NC(=O)CSc3nc(=O)n(CCCN(C)C)c4c3CCC4)sc2c1`, with 79.4 µM (active); and `Cc1ccc(C)c(-n2ccnc2SCC(N)=O)c1`, with “inactive”.

With `Cc1c2cnn(-c3ccccc3)c(=O)c2c(C)n1CCCC(=O)N1CCN(C)CC1`, the Potency result is “inactive”. Consider `Cc1cccc(NS(=O)(=O)c2ccc(C(=O)NCC(C)(C)N3CCOCC3)cc2)c1C`, for which the Potency entry is “inactive”. Then `COc1ccccc1C1CC(=O)n2c(nc(-c3ccccc3)c2-c2ccccc2)S1` (centres undefined), with “inactive”. Then `Cc1oc2cc(Br)c(O)c(Br)c2c1C(=O)c1ccccc1`, with 28.2 µM (active); and `C=CCNC(=S)NNC(=O)c1ccc(Br)o1`, with “inactive”; and `COc1ccc(NC(=O)C(c2ccncc2)n2c(=O)c(-c3cc4ccccc4[nH]3)nc3ccccc32)cc1` (centres undefined), with “inactive”. Then `O=C(Nc1ccc2c(c1)OCCO2)C1c2ccccc2OCC(=O)N1Cc1ccccn1` (centres undefined), with “inactive”; and `COc1ccc(C(=O)c2c(C)oc3cc([N+](=O)[O-])c(O)c([N+](=O)[O-])c23)cc1`, with “inactive”. In the case of `C#CCOCCOCCOCCNc1nc(N2CCN(C(=O)CCCCCCCCCCNC(=O)[C@H]([C@@H](C)CC)n3cc(CCCCN=C(N)N)nn3)CC2)nc(N2CCN(C(=O)CCCCCCCCCCNC(=O)[C@H](CO)n3cc(CCCSC)nn3)CC2)n1`, the Potency is 50.1 µM (active). Consider `CCOC(=O)c1c(-c2ccccc2)oc2cc(Br)c(O)c(C=O)c12`, for which the Potency entry was “inactive”.

In the case of `CCCc1nn2c(=O)cc(CSCC(=O)Nc3cccc(C)c3)nc2s1`, the Potency result was “inactive”. Regarding `COc1ccccc1N1CCN(C(=O)c2cc(=O)c3cc(C)cc(C)c3o2)CC1`, the Potency result was “inactive”. Then `C#CCOCCOCCOCCNc1nc(N2CCN(C(=O)CCCCCCCCCCNC(=O)[C@H](CCCCN)n3cc(C)nn3)CC2)nc(N2CCN(C(=O)CCCCCCCCCCNC(=O)[C@H](CO)n3cc(CCCSC)nn3)CC2)n1`, with 50.1 µM (active). For `O=C(Nc1cc(S(=O)(=O)N2CCOCC2)ccc1Cl)c1cc(=O)c2ccccc2o1`, the Potency entry was “inactive”.

Take `CCc1c(-c2ccc(F)cc2)ncn1Cc1cccc(-c2ccccc2)c1`: the Potency entry was “inactive”. In the case of `Cc1ccc(C(=O)Nc2c(-c3ccccc3)[nH][nH]c2=O)cc1`, the Potency result was “inactive”.
